Bioassay records from PubChem BioAssay.
Cl transport mod: KCC2 cotransporter modulators, thallium flux, primary screen, cell-based, HEK293 KCC2, FluoZin-2 fluorescence, MLSMR; KCC2 cells, thallium flux FluoZin-2 fluorescence; Solute carrier family 12 member 5 (Homo sapiens), Q9H2X9; B-score of Tl+ flux slope (higher = more flux/activation; lower = inhibition) at 10 µM; 190,000 compounds, 2.2% hits;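 active = thallium flux slope and its plate-corrected score both differing from the plate sample mean at a set confidence after two filtering rounds, in either direction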;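 also: slope of fluorescence scaled to starting intensity during 10 to 20 s after thallium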
Target sequence (Q9H2X9 whole entry, looked up): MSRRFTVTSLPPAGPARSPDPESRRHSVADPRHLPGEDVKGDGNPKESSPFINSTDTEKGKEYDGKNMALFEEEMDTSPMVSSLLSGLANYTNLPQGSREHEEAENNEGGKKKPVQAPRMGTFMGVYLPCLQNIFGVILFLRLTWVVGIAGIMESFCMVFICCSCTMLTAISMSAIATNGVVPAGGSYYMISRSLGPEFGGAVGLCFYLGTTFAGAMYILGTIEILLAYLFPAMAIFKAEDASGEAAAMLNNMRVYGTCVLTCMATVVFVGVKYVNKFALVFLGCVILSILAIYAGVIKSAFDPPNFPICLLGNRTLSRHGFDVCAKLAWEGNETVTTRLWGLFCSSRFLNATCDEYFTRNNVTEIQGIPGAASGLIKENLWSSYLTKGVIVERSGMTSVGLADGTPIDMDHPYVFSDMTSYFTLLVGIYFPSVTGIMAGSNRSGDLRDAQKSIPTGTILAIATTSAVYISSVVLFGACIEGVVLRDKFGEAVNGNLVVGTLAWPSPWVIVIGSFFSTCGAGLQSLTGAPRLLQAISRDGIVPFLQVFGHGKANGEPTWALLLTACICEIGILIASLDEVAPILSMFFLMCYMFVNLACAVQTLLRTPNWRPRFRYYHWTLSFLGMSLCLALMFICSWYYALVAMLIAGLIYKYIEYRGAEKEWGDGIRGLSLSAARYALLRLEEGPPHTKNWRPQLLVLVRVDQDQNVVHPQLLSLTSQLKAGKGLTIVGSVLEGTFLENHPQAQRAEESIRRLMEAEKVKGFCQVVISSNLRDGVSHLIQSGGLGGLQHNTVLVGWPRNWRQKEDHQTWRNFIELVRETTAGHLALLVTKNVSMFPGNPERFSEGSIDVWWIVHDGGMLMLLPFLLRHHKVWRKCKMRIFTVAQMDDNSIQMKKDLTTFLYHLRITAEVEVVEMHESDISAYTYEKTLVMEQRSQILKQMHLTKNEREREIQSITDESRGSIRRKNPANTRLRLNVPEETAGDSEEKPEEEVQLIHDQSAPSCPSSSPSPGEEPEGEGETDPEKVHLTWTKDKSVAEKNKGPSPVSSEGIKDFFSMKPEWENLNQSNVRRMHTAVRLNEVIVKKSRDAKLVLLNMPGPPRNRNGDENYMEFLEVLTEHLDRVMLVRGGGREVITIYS
Calb FLC: C. albicans growth inhibition with fluconazole, primary screen, CaCi-2 strain, Alamar Blue fluorescence. C. albicans CaCi-2 (fluconazole-resistant clinical isolate) + fluconazole, 48 h. growth inhibition, % (no concentration beside the values). 300,000 compounds, 0.57% hits. AID 1979, 2009;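 active = growth inhibition above about 58% in most replicates, limit read from the data, passing the limit was not always enough; inconclusive = exactly half the replicates above a set limit; inactive = most replicates below a set limit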;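 also: all wells also contain fluconazole at 8 µg/ml as a sub-toxic cotreatment; 0% = median of DMSO wells and 100% = median of geldanamycin control wells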
Efflux pump inh: inhibitors of Candida efflux pumps in yeast, primary screen, S. cerevisiae, Nile Red, multiplex | S. cerevisiae Candida pump triplex | inhibition, % at 10 µM | 330,000 compounds, 0.44% hits;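 active = plate passing quality check with inhibition over a set limit, or well fluorescence over plate mean plus 4 SD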;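 also: Nile Red retained in pooled yeast measured as flow cytometry median fluorescence; 0% = buffer negative control and 100% = Enniatin B positive control; higher means more Nile Red kept so more efflux inhibition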
Cardio protect: cardioprotection against H2O2-induced cell death, primary screen, uHTS, H9c2 cells, ATPLite luminescence. 360,000 compounds, 0.63% hits. H9c2 cardiomyocytes, H2O2 injury protection, 2 h. protection from H2O2 cell death, % at 20 µM. AID 588492, 2011;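 active = compounds giving at least 50% protection of heart cells from peroxide-induced death in the single-dose screen, raw or plate-pattern-corrected value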;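 also: 0% = DMSO wells with peroxide and 100% = DMSO wells without peroxide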
PHOSPHO1 block: PubChem AID 1565; 290,000 compounds, 1.1% hits; Phosphoethanolamine/phosphocholine phosphatase (Homo sapiens), Q8TCT1; recombinant PHOSPHO1, absorbance phosphatase assay; inhibition, % at 13.3 µM; in the data active = inhibition above about 60%
KCC2 sec1: KCC2 modulators in sodium-free buffer, confirmation, cell-based, HEK293 KCC2, thallium flux, secondary assay | shares compounds with Cl transport mod | FluoZin2 fluorescence; stronger effect = higher value | normalised thallium flux (F/F0 slope) at 10 µM | 3,700 compounds, 15% hits | AID 1713, 2009;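 active = thallium flux slope above the same plate's solvent-only control mean plus 3 SD; inconclusive = the two replicate wells disagree; inactive = no significant difference from solvent-only control wells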
KCC2 bumet counter: thallium flux persisting under bumetanide in KCC2 cells, confirmation, counter-screen for KCC2 modulator project, cell-based, HEK293 KCC2, FluoZin2, secondary assay 3 | shares compounds with Cl transport mod | HEK293-KCC2 + bumetanide/ouabain; stronger effect = higher value | normalized thallium flux at 10 µM | 3,700 compounds, 49% hits | AID 1714, 2009;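 active = thallium entry rate above the same plate's blocked-transporter control wells by more than 3 SD; inconclusive = the two repeat wells disagree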;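 also: raw slope of fluorescence over initial fluorescence between 10 and 20 s after thallium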
KCC2 secondary2: KCC2 modulators without ouabain present, confirmation, cell-based, HEK293 KCC2, thallium flux, FluoZin2, secondary assay 2; shares compounds with Cl transport mod; thallium flux FluoZin2 fluorescence; actives lie on both sides; F/F0 rise rate, 10–20 s post-thallium; normalized thallium flux at 10 µM; 3,700 compounds, 23% hits; AID 1715, 2009;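 active = thallium flux slope more than 3 SD above or below the plate's solvent-only control mean, mostly below; inconclusive = the two repeat wells disagreed; inactive = no significant shift from solvent-only controls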;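 also: raw slope with 0.1% DMSO as baseline and bumetanide as block control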
HEK counter1: thallium flux modulation in parental HEK cells, confirmation, counter-screen for KCC2 modulator project, cell-based, counterscreen 1; shares compounds with Cl transport mod; HEK293 parental cells, thallium flux FluoZin2, ouabain; baseline-ratio fluorescence slope, 10–20 s after thallium; thallium flux rate (normalised fluorescence) at 10 µM; 3,700 compounds, 46% hits; AID 1716, 2009;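 active = thallium flux rate significantly above the same plate's solvent-only control wells, beyond their mean plus 3 SD; inconclusive = the two replicate wells gave conflicting results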
KCC2 ouabain: KCC2 inhibitors and activators, ouabain retest, confirmation, HEK-KCC2 cells. raw Tl+ flux slope (below DMSO = inhibition, above = activation) at 10 µM. 3,700 compounds, 48% hits. shares compounds with Cl transport mod. HEK293-KCC2, thallium flux FluoZin2 fluorescence; bidirectional: low = inhibitor, high = activator. AID 1717, 2009;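 active = thallium flux slope beyond 3 SD from same-plate DMSO control mean in most replicates, usually higher, sometimes lower; inconclusive = repeat tests gave conflicting results; inactive = no significant difference from controls in most replicates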;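 also: slope of initial-normalized fluorescence between seconds 10 and 20 after thallium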
HEK293 Tl flux2: native HEK Tl+ uptake effects, second counter-screen – HEK cells, counterscreen 2, counter-screen for KCC2 modulator project, confirmation | AID 1718, 2009 | 3,700 compounds, 33% hits | HEK293 parental, thallium flux FluoZin-2 fluorescence slope | thallium flux slope at 10 µM | shares compounds with Cl transport mod;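 active = thallium flux slope above the same plate's solvent-control mean plus 3 SD in both duplicate wells; inconclusive = duplicate wells that disagreed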;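 also: run without ouabain in cells lacking the KCC2 cotransporter; slope of fluorescence scaled to its starting value between 10 and 20 s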
Numbers without * were called inactive; ? = inconclusive; . = no result given. Sampled rows, rich in hits. Any-hit rate of the full collection: about 3.3%.

SMILES | Cl transport mod | Calb FLC | Efflux pump inh | Cardio protect | PHOSPHO1 block | KCC2 sec1 | KCC2 bumet counter | KCC2 secondary2 | HEK counter1 | KCC2 ouabain | HEK293 Tl flux2
O=c1c2c3c(sc2nc2n1CCCCC2)CCCCC3 | . | -38.1 | 0.0 | -8.1 | -10.0 | . | . | . | . | . | .
O=C(O)CCCN(Cc1cccc(Br)c1)S(=O)(=O)c1ccc(Br)cc1 | -5.46* | 31.0 | -0.1 | -6.8 | -0.7 | 0.0084 | 0.00618 | 0.0292* | 0.00367 | 0.0123* | 0.0111
O=c1oc(-c2ccc(F)cc2)nc2ccsc12 | . | -9.9 | 0.0 | 15.9 | 14.7 | 0.00605 | 0.00502 | 0.0316 | ? | 0.0168* | 0.01
COc1ccc(NCc2ccsc2)cc1 | . | -45.5 | 0.0 | 9.1 | . | . | . | . | . | . | .
Cc1ccc2c(c1)nnn2C1CCN(S(=O)(=O)c2ccc3ccccc3c2)CC1 | -1.59 | -3.7 | 0.1 | 2.7 | -16.5 | . | . | . | . | . | .
COc1ccc(-c2sc3ccccc3c2-c2ccc(OCCN3CCCCC3)cc2)cc1 | . | . | -0.1 | -16.5 | . | . | . | . | . | . | .
Cc1ccc(/C=C2\SC(=S)N(c3c(C)n(C)n(-c4ccccc4)c3=O)C2=O)cc1 | -3.92* | 29.5 | 0.0 | -6.8 | -4.6 | 0.0106 | ? | 0.0255* | 0.0043 | 0.0145* | 0.012
O=S(=O)(NCCN1CCOCC1)c1ccc(F)c(Cl)c1 | . | -1.8 | 0.3 | 5.1 | 4.7 | . | . | . | . | . | .
CC(C)(C)n1[nH]c2c3c(ccc2c1=O)C(=O)c1ccccc1C3=O | . | 7.2 | 0.0 | -6.5 | -6.0 | 0.00562 | 0.00533 | 0.0287 | 0.00818 | 0.0185 | 0.0118
COc1cc(/C=N/NC(=O)c2cccnc2)ccc1OS(=O)(=O)c1ccc(C)cc1 | -0.768 | -15.7 | 0.0 | 16.1 | -5.1 | . | . | . | . | . | .
C/C(=N\NC(=O)c1ccc(Br)cc1)c1ccccc1 | 5.99* | -4.0 | 0.6 | -3.0 | 33.0 | 0.00889 | 0.0134* | 0.0318 | 0.0149* | ? | 0.0118
Cc1cccnc1CN1CCN(Cc2nc(Cc3cccc(F)c3)no2)CC1 | 0.611 | 5.0 | -0.1 | 0.0 | 45.5 | . | . | . | . | . | .
CC(C)CC(=O)NC1(C(F)(F)F)C(=O)Nc2c1c(=O)n(C)c(=O)n2C (centres undefined) | -3.54* | 10.8 | 0.0 | 13.7 | 24.8 | 0.00622 | 0.0051 | 0.0333 | 0.00824 | 0.0206 | 0.0106
O=C(NC(=S)N1CCN(c2ccc(F)cc2)CC1)c1cccs1 | 32.4* | 34.8 | 0.0 | 7.0 | -98.8 | 0.0124* | 0.115* | 0.11* | 0.115* | 0.113* | 0.112*
Cc1cccc(N(CC(O)CON=C2c3ccccc3-c3ccccc32)S(C)(=O)=O)c1 (centres undefined) | -0.406 | -3.3 | -0.1 | -22.1 | 15.0 | . | . | . | . | . | .
S=c1nc(-c2ccccc2)oc2c1CCCC2 | 5.3* | -4.7 | 0.1 | -2.3 | -32.8 | 0.00844 | 0.0446* | 0.0324 | 0.0122* | ? | 0.0128*
CN(CC(=O)Nc1ccccc1C(F)(F)F)C(=O)CCc1nc2ccccc2c(=O)[nH]1 | . | -8.2 | -0.1 | 21.2 | . | . | . | . | . | . | .
